Results on 93 molecules are retold here after PubChem BioAssay AID1986 (Sanford-Burnham Center for Chemical Genomics, 2009).

Usually inhibition stands for the change of the read-out against control, counted positive when it falls.

This experiment can be described thus: inhibitors of HIV fusion peptide binding, primary screen, biochemical, uHTS, fluorescence dequenching (AID 1986). Particulars: cell-free peptide binding, 30 min, stronger effect = higher value.
Setting [1] is: measured here: repeat confirmation average inhibition, at 18.6 µM.

“And” between values parts separate entries of the source, which are not always exact repeats. Equal entries are not always repeated. The whole screen tested about 290,000 compounds, of which about 890 (0.31%) were called active. No stated cut-off is given here; in the data, active means inhibition mostly above about 52% (no sharp cut-off); inactive means mostly below about 76%. Many of the other results were omitted from the sample, so actives are more common in it than they were.

On to `Cc1cccc(NS(=O)(=O)c2ccc3c(c2)oc(=O)n3C)c1C`, for which the inhibition (at 20 µM) was 2.3% (inactive).
The same measure, in the same setting: as for `N#C/C(=N\Nc1ccc(S(=O)(=O)N2CCCCCC2)cc1)C(N)=S`, the figure is 9.5% (inactive); as for `Cc1nn(C)cc1CNC(=O)c1cccc(F)c1`, -1.7% (inactive); as for `c1ccc(CCn2nnnc2CN2CCc3ccccc32)cc1`, 1.1% (inactive).
The same measure, in the same setting: as for `COC(=O)C(=Cc1ccc(-c2ccsc2C(=O)OC)o1)C(=O)OC`, the figure is -1% (inactive); as for `CC(C)(C)C1C/C(=C/c2ccco2)C(=O)/C(=C/c2ccco2)C1` (configuration not stated), 61.8% (active).
On the same count and under the same terms, the figure for `C=CCN1C(=O)/C(=C\C=C2\N(C)c3ccccc3C2(C)C)SC1=S` is 54.6% (active); for `CC(=O)Nc1sc(N/N=C\c2ccc(O)cc2)nc1-c1cccs1` it is -0.1% (inactive); for `CC(C)(C)NC(=O)NC(=O)COC(=O)c1cccc(NS(=O)(=O)c2ccc(F)c(F)c2)c1` it is 5.9% (inactive).
In the case of `O=C1NC(=Nc2ccc(O)cc2)S/C1=C/c1ccco1`, the inhibition (at 20 µM) is 17.3% (inactive).
On the same count and under the same terms, as for `Cc1c(Br)c(=O)oc2c(Br)c(O)c(O)cc12`, the figure is 30.9% (inactive); as for `NC(=O)c1nsc(C(=O)N(c2cccc(F)c2)C(C(=O)NC2CCCC2)c2ccc(O)cc2)c1N` (configuration not stated), -1.3% (inactive); as for `CC(C)(C)C(=O)Nc1ccc(C(=O)Nc2cccc(Oc3ccc(C(=O)O)c(C(=O)O)c3)c2)cc1`, 37.8% (inactive).
`Cc1ccc2c(c1C)NC(C(=O)O)C1CC=CC21` (configuration not stated): for the setting “at 20 µM”, the inhibition was 43.9% (inactive).
Regarding `CCC(=O)Oc1ccc2c(C)cc(=O)oc2c1C(=O)c1ccccc1`, the inhibition (at 20 µM) was 1.8% (inactive).
As for `CCN(CC)C(=O)CC(c1ccc(F)cc1)c1ccc(OC)cc1` (configuration not stated), the inhibition (at 20 µM) was 2% (inactive).
Same read-out and setting: as for `CCOC(=O)c1c(-c2ccc(OC)cc2)csc1/N=C/C1=C(O)CCCC1=O`, the figure is 71.6% (active); as for `COC(=O)CC1COc2ccccc2N1C(=O)c1ccc(Cl)cc1` (configuration not stated), -3% (inactive); as for `COc1ccc(Nc2nc3ccccc3nc2NS(=O)(=O)c2cccs2)cc1`, 45.5% (inactive).
With `COc1ccc(/C=c2\sc3nc(-c4ccccc4OC)nn3c2=O)c(OC)c1`, the inhibition (at 20 µM) is 11.2% (inactive).
Same read-out and setting: as for `Cc1ccc(NC(=O)CN2C(=O)S/C(=C\c3ccc(-c4cccc(C(=O)O)c4C)o3)C2=O)cc1`, the figure is 63.2% (active); as for `COc1cccc(NC(=O)N(C2CCCCC2)C(C)c2cccs2)c1` (configuration not stated), -4.1% (inactive).
Same read-out and setting: as for `O=C1c2cccc3c(N4CCCCC4)ccc(c23)C(=O)N1c1ccc(O)cc1`, the figure is 146% (inactive).
Still for that read-out and setting: the figure for `O=C1N/C(=C/c2cccs2)C(=O)N1Cc1ccccc1F` is -0.7% (inactive).
On to `Cc1cccc2c(N=Nc3ccccc3)c(O)[nH]c12`, for which the inhibition reads like this: (at 20 µM) 52.7% (active); under setting [1], 60.4%.
On to `COc1ccc(OC)c(/C=c2\sc3nc(-c4cccs4)nn3c2=O)c1`, for which the inhibition (at 20 µM) is 60.9% (active) and the inhibition under setting [1] was 58%.
For the molecule `Oc1ccc(C=Nc2ccc(N3CCOCC3)cc2)c(O)c1`, the inhibition (at 20 µM) was 6.1% (inactive).
On to `CCCCCC/C(C)=C1/SC(=S)NC1=O`, for which the inhibition (at 20 µM) is 24.4% (inactive).
On the same count and under the same terms, the figure for `COc1cc(/C=C2\N=C(c3ccccc3)OC2=O)ccc1OC(C)=O` is 1.1% (inactive); for `COc1ccc(OC)c(-c2oc3ccccc3c(=O)c2O)c1` it is -0.8% (inactive); for `CC(C)(C)C(=O)Nc1cccc(-c2nc3ccccc3[nH]2)c1` it is 1.3% (inactive).
Still for that read-out and setting: as for `CC(C)C[C@@H](COc1ccccc1)N1CCN(C)CCC1=O`, the figure is 1.1% (inactive); as for `N#Cc1cccc(NC(=O)CSc2ccc3c4c(cccc24)C(=O)c2ccccc2-3)c1`, 74.2% (active); as for `CCNc1cc(=O)n(C)c(=O)n1C`, 0.1% (inactive).
On the same count and under the same terms, the figure for `CCN1CCN(CC(O)COc2ccc(Cl)cc2)CC1` (configuration not stated) is -1.2% (inactive).
Take `CN1CCC2(CC1)C1CN(C)CC=C1C(C#N)=C(N)C2(C#N)C#N` (configuration not stated): the inhibition (at 20 µM) is 51.5% (active) and 103% (active); the inhibition under setting [1] was found to be 50.3%.
As to `O=C(CCCN1C(=O)/C(=C/c2ccco2)SC1=S)Nc1ccccc1C(=O)O`, the inhibition is, setting by setting: (at 20 µM) 67.2% (inactive); under setting [1], 29.8%.
For `CCCCCCc1cc2cc(-c3nnc(-c4cc(OC)c(OC)c(OC)c4)o3)c(=O)oc2cc1O`, the inhibition is, setting by setting: (at 20 µM) 73.7% (active); under setting [1], 61.9%.
For `COc1cc(NC(=O)C(C)Oc2ccccc2)ccc1NC(=O)COc1ccccc1` (configuration not stated), for the setting “at 20 µM”, the inhibition is 1.7% (inactive).
Same read-out and setting: the figure for `N#Cc1c(NC(=S)NC(=O)c2ccccc2)sc2c1CCC2` is 14.9% (inactive).
Same read-out and setting: as for `COc1cc(/C=C2/C(=N)N3N=C(C(C)C)SC3=NC2=O)ccc1OS(=O)(=O)c1ccccc1`, the figure is 22.3% (inactive); as for `COc1ccc(/C=c2\sc3nc(-c4ccccc4)c(-c4ccccc4)n3c2=O)cc1OC`, -0.1% (inactive); as for `COC(=O)C1=NN(c2ccc(OC)cc2)C2C(=O)N(c3ccccc3OC)C(=O)C12` (configuration not stated), -0.7% (inactive).
The same measure, in the same setting: as for `Nc1ccc(Cc2ccc(N)c(C(=O)O)c2)cc1C(=O)O`, the figure is 5.8% (inactive); as for `Cc1ccc2c(CN3C(=O)NC(C)(c4ccc5c(c4)OCO5)C3=O)cc(=O)oc2c1` (configuration not stated), 3.8% (inactive).
As for `COc1cc([N+](=O)[O-])ccc1NC(=O)NCc1ccccn1`, the inhibition (at 20 µM) was -3.2% (inactive).
`CCCN1CC=C2C(C#N)=C(N)C(C#N)(C#N)C(c3cccc(OC)c3OC)C2C1` (configuration not stated): the inhibition (at 20 µM) is 67.5% (active).
Still for that read-out and setting: as for `O=[N+]([O-])c1ccc(/C=C/C2=NN(c3ccccc3)C(c3ccco3)C2)cc1` (configuration not stated), the figure is 35% (inactive); as for `COc1cc(OC)cc(C(=O)n2nc(C)cc2C)c1`, -0.7% (inactive); as for `CC(=O)N(CCC(c1ccco1)C(C)C)Cc1ccc(Cl)cc1` (configuration not stated), -0.3% (inactive).
Consider `CCC1=NN2C(=N)/C(=C\c3cccn3-c3ccc(Br)cc3)C(=O)N=C2S1`, for which the inhibition (at 20 µM) was 12.9% (inactive).
Same read-out and setting: as for `Cc1ccc(-c2c(C#N)c(N)n(-c3ccccc3)c(=O)c2C#N)cc1`, the figure is -0.6% (inactive); as for `CC1=C(C#N)C(=O)N(C2CCS(=O)(=O)C2)C(=O)/C1=C\c1ccc(C)o1` (configuration not stated), 101% (active).
The same measure, in the same setting: as for `CCN1CC=C2C(C#N)=C(N)C(C#N)(C#N)C(CCc3ccccc3)C2C1` (configuration not stated), the figure is -0.3% (inactive).
`COc1ccc(Nc2nc3ccccc3nc2NS(=O)(=O)c2cccs2)c(OC)c1`: the inhibition was 51.5% (active) (at 20 µM) and 64.5% under setting [1].
For `CCCCc1ccc(S(=O)(=O)N2CCN(C(=O)c3ccco3)CC2)cc1`, the inhibition (at 20 µM) is 2% (inactive).
Same read-out and setting: as for `Cc1ccccc1N1C(=O)c2cccc3c(N(C)CCO)ccc(c23)C1=O`, the figure is 2.4% (inactive).
Turning to `O=C(CCCN1C(=O)/C(=C\c2ccco2)SC1=S)Nc1ccc(O)cc1C(=O)O`, the inhibition by setting is: (at 20 µM) 72% (inactive); under setting [1], 13%.
In the case of `Cc1ccc(N2CC(C(=O)Nc3nnc(SCC(=O)NCC4CCCO4)s3)CC2=O)cc1` (configuration not stated), the inhibition (at 20 µM) is 0.9% (inactive).
The same measure, in the same setting: the figure for `CC12C=CC(=O)C=C1CCC1C3CCC(O)(C(=O)CO)C3(C)CC3OC312` (configuration not stated) is -0.7% (inactive).
Still for that read-out and setting: as for `CC(=O)c1cc(NC(=O)c2ccc(C)cc2)c(=O)oc1/C=C/N(C)C`, the figure is 25.7% (inactive).
Still for that read-out and setting: the figure for `CC(C)c1ccc(N(CC(=O)NCc2ccc(F)cc2)C(=O)c2csnn2)cc1` is -1.1% (inactive).
Take `CCCN1CCc2c(sc(NC(=S)NC(=O)c3ccccc3)c2C#N)C1`: the inhibition (at 20 µM) is 78.4% (active).
Still for that read-out and setting: the figure for `N#C/C(=C\c1ccc(-c2ccc(S(=O)(=O)N3CCOCC3)cc2)o1)C(=O)NC1CC1` is 5.1% (inactive); for `COC(=O)C1=C(C)N(C)C(=O)NC1c1c(OC)ccc2ccccc12` (configuration not stated) it is -0.6% (inactive).
As to `O=C(Nc1sc2c(c1C(=O)O)CCC2)c1ccc(F)cc1`, the inhibition (at 20 µM) is 6.4% (inactive).
Same read-out and setting: the figure for `Oc1cccc2ccc(/C=C/c3ccccc3Br)nc12` is 0.6% (inactive); for `COc1cccc(/C=N\NC(C)=O)c1OC/C=C/c1ccccc1` it is 0.3% (inactive).
Regarding `COc1ccccc1N=Nc1c(O)[nH]c2ccc(Br)cc12`, the inhibition runs as follows: (at 20 µM) 74.7% (active); under setting [1], 70.2%.
As for `COc1ccc(-n2c(O)c(/C=N/n3cnnc3)c3ccccc3c2=O)cc1`, where the note is “at 20 µM”, the inhibition is -1% (inactive).
Same read-out and setting: the figure for `C=CCNC(=O)N[C@@H](Cc1ccccc1)C(=O)OC` is -0.9% (inactive).
For `COc1ccc(NC(=S)NNc2ccc(S(=O)(=O)Nc3ccccc3C(=O)O)cc2[N+](=O)[O-])cc1`, the inhibition (at 20 µM) was 52.4% (active).
The same measure, in the same setting: as for `COc1ccccc1-n1c(C)nc2cc(C(=O)NCC3CCCO3)ccc21` (configuration not stated), the figure is 0.3% (inactive); as for `O=C(N/N=C/c1ccncc1)c1cccs1`, -1.5% (inactive); as for `Cc1cc2nc(-c3ccc(SCc4ccc(C(=O)O)cc4)nc3)[nH]c2cc1C`, 56.9% (active).
Still for that read-out and setting: the figure for `O=C(O)C(Cc1ccccc1)N1C(=O)/C(=C/c2cccc3ccccc23)SC1=S` (configuration not stated) is 52.6% (active); for `Cc1nonc1NC(=O)CSc1cn[nH]n1` it is -0.1% (inactive); for `CC(=O)Nc1ccc(C(=O)OCC(=O)c2ccc(C)c([N+](=O)[O-])c2)cc1` it is 0.2% (inactive).
For `COC(=O)Nc1nnc(-c2ccccc2Cl)s1`, the inhibition (at 20 µM) was -1.6% (inactive).
The same measure, in the same setting: as for `O=C(CCl)Nc1ccc(N=Nc2ccccc2)cc1`, the figure is -2.8% (inactive).
With `C=CCOC(=O)c1cc(-c2ccc(/C=C3\C(=O)NC(=O)C(C#N)=C3C)o2)ccc1Cl`, the inhibition (at 20 µM) is -2.1% (inactive).
Consider `O=C1C=C(O)c2cccc3cccc1c23`, for which, where the note is “at 20 µM”, the inhibition is 9% (inactive).
Same read-out and setting: as for `CO/N=C(\c1nonc1N)N1CCN(c2ccc(Cl)cc2[N+](=O)[O-])CC1`, the figure is -0.3% (inactive); as for `COc1ccccc1C(=O)NNC(=O)c1cccc(C)c1`, 0.2% (inactive); as for `COc1ccc(N=C2NC(=O)CS2)c([N+](=O)[O-])c1`, -1.1% (inactive).
Turning to `CCN(CC)C(=O)c1ccc(/C=C/c2c[nH]c3ccccc23)[n+](C)c1`, the inhibition reads like this: (at 20 µM) 91.3% (active); under setting [1], 81.7%.
On to `O=C(Nc1ccc(Cl)cc1)Nc1ccc2c(c1)OCO2`, for which, under “at 20 µM”, the inhibition is -0.2% (inactive).
On the same count and under the same terms, the figure for `O=C1NN(c2ccccc2)C(=O)/C1=C/c1ccc(-c2ccc(Cl)c(C(=O)O)c2)o1` is 34.7% (inactive); for `CC1=CSC2=NC(=O)/C(=C\c3cccn3-c3ccc([N+](=O)[O-])cc3)C(=N)N12` it is 0.3% (inactive); for `COc1ccc(Nc2ccccc2C(=O)O)cc1` it is 3.4% (inactive).
On the same count and under the same terms, as for `COc1ccc(N2C(=O)c3cccc4c(N(C)CCO)ccc(c34)C2=O)cc1`, the figure is 150% (inactive).
On to `COc1ccc(CCNC2CC(=O)N(CCc3ccccc3)C2=O)cc1` (configuration not stated), for which, under “at 20 µM”, the inhibition was 0.5% (inactive).
Consider `Cc1ccc(C2C3CSCC=C3C(C#N)=C(N)C2(C#N)C#N)cc1` (configuration not stated), for which the inhibition (at 20 µM) was 22.2% (inactive).
